# TDP1 block = blocks human tyrosyl-DNA phosphodiesterase 1. Q9NUW8. recombinant TDP1, AlphaScreen DNA substrate cleavage. Potency, µM (doses to about 130 µM), for inactives: top-dose activity change, negative = inhibition, actives largely listed as inhibitors. hit rate 0.28% among 350,000. AID 485290; also: nearly all actives have a fitted effect of over 40% in size
# Target sequence (Q9NUW8 whole entry, looked up): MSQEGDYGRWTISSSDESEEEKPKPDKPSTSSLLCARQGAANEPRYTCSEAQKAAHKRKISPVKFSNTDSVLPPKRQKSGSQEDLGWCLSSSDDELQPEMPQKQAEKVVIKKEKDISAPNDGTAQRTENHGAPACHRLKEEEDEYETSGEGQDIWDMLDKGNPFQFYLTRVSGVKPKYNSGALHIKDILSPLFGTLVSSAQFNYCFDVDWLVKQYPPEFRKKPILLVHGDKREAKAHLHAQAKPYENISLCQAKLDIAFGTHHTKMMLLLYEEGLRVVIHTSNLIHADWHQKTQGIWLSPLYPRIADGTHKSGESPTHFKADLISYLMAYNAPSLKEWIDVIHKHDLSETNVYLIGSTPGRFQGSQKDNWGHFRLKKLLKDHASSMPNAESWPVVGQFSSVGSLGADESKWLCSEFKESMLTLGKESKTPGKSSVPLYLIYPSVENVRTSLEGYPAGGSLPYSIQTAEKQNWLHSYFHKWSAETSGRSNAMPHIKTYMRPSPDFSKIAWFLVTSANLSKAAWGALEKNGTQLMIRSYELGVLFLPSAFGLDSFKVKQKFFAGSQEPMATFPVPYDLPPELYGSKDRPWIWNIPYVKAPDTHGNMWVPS
#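 Recombinant human Tdp1 (E. coli-expressed, 1 nM final) preincubated with compounds 15 min at room temperature, then 5'-biotin/3'-phosphotyrosine-FITC DNA substrate (15 nM final) added for 5 min. AlphaScreen beads (10 ug/ml final) added 10 min; cleavage lowers signal.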
# JMJD2E inh = JMJD2E (human) inhibition. JMJD2E catalytic domain, FDH-coupled NADH fluorescence (FDH is formaldehyde dehydrogenase). Potency, µM (highest dose often 57.1 µM), for inactives: at the top dose activity change, negative = inhibition, actives largely listed as inhibitors. hit rate 1.6% among 230,000. AID 2147; active = well fitted inhibition curve with a large enough effect, not every such curve was filed as active; inconclusive = small, poorly fitted or top-dose-only effect, or another doubt; inactive = no such curve, though single readings can be large or run the other way;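 also: 0% = wells with enzyme and -100% = buffer wells without enzyme; nearly all actives have a fitted effect of over 50% in size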
# RECQ1 inh = blocks DNA unwinding by human RECQ1; P46063; RECQ1 DNA unwinding, red fluorescence kinetic read; Potency, µM (titrated, usually from 57.3 µM), for the others: at the top dose activity, negative = inhibition, hits mostly inhibitors; hit rate 0.54% among 240,000; AID 2549;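 also: plate controls were vehicle for no effect and no enzyme for full effect; nearly all actives have a fitted effect of over 30% in size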
#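 RECQ1T1 50 nM; forked duplex (20 bp + 30-nt ss tails) 200 nM, ATP 2 mM final; pH 8.0, 2 mM MgCl2, 2.5 ug/ml poly(dI-dC); 15 min compound preincubation; discontinuous kinetic read over 2 h at RT.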
# KAT2A inh = inhibitors of human GCN5L2 histone acetyltransferase. GCN5L2 HAT assay, ThioGlo1 CoA-SH fluorescence. Q92830. AID 504327. hit rate 0.21% among 390,000. Potency, µM (top dose mostly 58.9 µM), for inactives: at the highest dose activity change, negative = inhibition, actives largely listed as inhibitors
#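 Compounds, pin-transferred from DMSO stocks, meet 20nM GCN5L2 for 15 min before the reaction begins with H3(1-25) peptide (75uM) and acetyl-CoA (70uM). Thiol-reactive ThioGlo1 reports CoA release over 20 min at room temperature.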
# BLM inh = blocks DNA unwinding by human BLM helicase; recombinant BLM DNA unwinding, fluorescence dequenching; hit rate 0.2% among 350,000; P54132; Potency, µM (top dose mostly 56.1 µM), inactives show at the top dose activity change, negative = inhibition, most hits filed as inhibitors;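 also: plate controls were vehicle for no effect and no enzyme for full effect; nearly all actives have a fitted effect of over 35% in size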
# APE1 inh = inhibitors of human APE1 endonuclease | P27695 | recombinant APE1, TAMRA/BHQ-2 abasic DNA cleavage fluorescence | Potency, µM (series often up to 65.8 µM), for inactives: at the top dose activity change, negative = inhibition, hits mostly inhibitors | hit rate 0.35% among 350,000;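 also: plate controls were vehicle for no effect and reference inhibitor for full effect; nearly all actives have a fitted effect of over 55% in size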
#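 Enzyme (0.75 nM final) and test compound are incubated 15 min at room temperature before adding 50 nM quenched THF abasic-site duplex. Cleavage dequenches TAMRA, followed at 525/598 nm over three reads one minute apart.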
# Active calls of the source: *; i = inactive; u = inconclusive; x = no result shown; [ ] = dose if it differs, or a comment. Only a selection was taken, and hits are over-represented in it overall. Unless noted, calls follow the shape of the dose curve; as a rule, active = well fitted curve in the direction sought with a large enough effect; inconclusive = small, poorly fitted or top-dose-only effect, or another doubt; inactive = no such curve, though single readings can be large; an effect the other way counts as inactive or inconclusive. Unless noted, % is scaled to controls: 0 for no effect and ±100 for the full control effect; potency is read from the fitted curve at half-maximal effect.
SMILES,TDP1 block,JMJD2E inh,RECQ1 inh,KAT2A inh,BLM inh,APE1 inh
COc1cccc(/C=N/NC(=O)C(=O)NCc2ccco2)c1O,9%,13µM*,-15%,-2%,-2%,4%
COc1ccccc1C1=Nn2c(nnc2-c2ccccc2O)SC1,11%,x,8%,x,-1%,-1%
COc1cc(OC)c(-c2c3cc(O)c(=O)cc-3oc3cc(O)c(O)cc23)cc1OC,8%,5µM*,10µM*,4%,-27%,25µM*
COc1cccc(Cn2cnc3c(cnn3C(C)(C)C)c2=O)c1,x,x,x,x,x,-6%
CC(C)(Oc1ccc(-c2ccco2)cc1)C(=O)O,-8%,u,-11%,-3%,3%,-3%
CCn1c(=S)sc2c(=O)n(CC(=O)Nc3ccccc3)c(C)nc21,5%,x,x,-5%,1%,21%
CCCCCCCCCCCCCCCC(=O)NCCc1ccc(O)c(O)c1,5%,-10%,8%,x,-13%,u
O=C(CNC(=O)c1ccc2n[nH]nc2c1)OC(C(=O)Nc1cc(C(F)(F)F)ccc1Cl)c1ccccc1 (stereo unspecified),0%,x,x,x,x,x
O=C1/C(=C/Nc2ccc3c(c2)OCO3)CCc2ccccc21,1%,14µM*,7%,-3%[0.501 µM],-15%,2%
O=C(/C=C/c1ccccc1)Nc1scc(-c2ccccc2)c1C(=O)O,2%,-18%,15%,2%,-2%,12%
COc1cc(/C=N/n2c(-c3ccccc3)n[nH]c2=S)ccc1O,1%,25µM*,0%,-8%,4%,22%
O=C(CSc1ncn[nH]1)c1cccc([N+](=O)[O-])c1,1%,7.9µM*,-3%,-9%,3%,-5%
CC(C)n1c(=O)[nH][nH]c1=S,8%,3.2µM*,-6%,14µM*,0%,8%
O=C1c2ccccc2C(=O)N1c1ccccc1O,1%,x,x,x,x,x
O=C(N/N=C/c1ccsc1)c1cc2ccccc2o1,79µM*,x,x,-7%,-9%,-38%
Cn1c(SCC(=O)N/N=C/c2cc([N+](=O)[O-])ccc2O)nnc1-c1ccccc1,5%,10µM*,2%,-10%,1%,4%
COc1cccc(/C=N/NC(=O)c2cnccn2)c1O,x,11µM*,-1%,0%,2%,-1%
COC(=O)Nc1ccc(Cl)c(Cl)c1,4%,x,-3%,-12%,-5%,-6%
COc1ccc(-c2nn(C)c3sc(C(=O)Nc4cc(OC)c(OC)c(OC)c4)cc23)cc1OC,12%,x,x,u,20µM*,x
O=C(N/N=C\c1ccc(F)cc1)c1cc(OCC(F)(F)F)ccc1OCC(F)(F)F,4%,13%,i,1%,-3%,-7%
CCN=c1scc(C)n1/N=C/c1ccc(O)c(O)c1O,6%,11µM*,25µM*,-6%,-19%,u
COC(=O)CCC(=O)CN,4%,28µM*,-13%,2%,-11%,6%
Cn1c2cc(S(C)=O)sc2c2cnn(Cc3ccccc3F)c(=O)c21 (stereo unspecified),1%,x,x,x,x,x
COCCNC(=S)N/N=C/c1ccccc1C(=O)O,2%,1%,-4%,1%,1%,19%
COc1ccc(Nc2nnc(-c3ccncc3)s2)cc1Cl,x,x,x,-5%,-15%,u
Nc1ccnc2c1ncn2[C@@H]1O[C@H](CO)[C@@H](O)[C@H]1O,4%,x,14%,1%,x,0%
Cc1cc(/C=C2/C(=N)N3C(c4ccccc4)=CSC3=NC2=O)c(C)n1-c1ccccc1,4%,-3%,-19%,-12%,-11%,1%
